PubChem BioAssay (NCATS)
Records with an inconclusive call do not appear. Active and inactive are the calls of the source. Calls follow the shape of the dose curve; as a rule, active = well fitted curve in the direction sought with a large enough effect; inconclusive = small, poorly fitted or top-dose-only effect, or another doubt; inactive = no such curve, though single readings can be large; an effect the other way counts as inactive or inconclusive.

Tests used:
[1] = molecular target: Glutaminase kidney isoform, mitochondrial (Homo sapiens) (UniProt O94925); experiment: qHTS for Inhibitors of Glutaminase (GLS): LOPAC Validation (AID 624146);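 also: glutamate product detected by oxidase and peroxidase coupled Amplex red fluorescence gain; nearly all actives have a fitted effect of over 60% in size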
Glutaminase kidney isoform, mitochondrial (Homo sapiens), sequence (O94925 whole entry, looked up, canonical isoform): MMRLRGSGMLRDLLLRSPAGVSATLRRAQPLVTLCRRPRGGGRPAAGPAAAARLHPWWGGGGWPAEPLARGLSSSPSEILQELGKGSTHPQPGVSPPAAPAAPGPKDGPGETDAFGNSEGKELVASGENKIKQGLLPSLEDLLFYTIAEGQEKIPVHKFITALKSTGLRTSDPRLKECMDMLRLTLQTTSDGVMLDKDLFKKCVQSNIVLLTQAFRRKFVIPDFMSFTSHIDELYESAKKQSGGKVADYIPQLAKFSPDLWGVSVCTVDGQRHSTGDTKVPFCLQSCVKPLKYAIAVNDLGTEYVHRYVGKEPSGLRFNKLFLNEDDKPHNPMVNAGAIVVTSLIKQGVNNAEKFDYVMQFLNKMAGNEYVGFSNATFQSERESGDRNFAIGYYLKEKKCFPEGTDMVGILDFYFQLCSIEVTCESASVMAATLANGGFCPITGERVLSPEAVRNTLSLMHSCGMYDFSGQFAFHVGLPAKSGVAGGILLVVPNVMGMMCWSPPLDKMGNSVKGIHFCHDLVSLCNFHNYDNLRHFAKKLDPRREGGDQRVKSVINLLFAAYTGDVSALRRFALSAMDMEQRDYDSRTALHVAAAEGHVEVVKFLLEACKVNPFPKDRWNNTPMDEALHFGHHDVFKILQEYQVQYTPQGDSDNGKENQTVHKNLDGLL
Procedure, shortened: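 Two-point fluorescence kinetic (t0, 30 min RT) for hKGA; glutamate detected via glutamate oxidase–HRP–Amplex Red. Substrate: 1 mM L-glutamine solution; buffer 45 mM KH2PO4, pH 8.2.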

[2] = qHTS of Trypanosoma Brucei Inhibitors: LOPAC Validation (AID 624147)
Procedure, shortened: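 In this concentration-response screen, enzyme-free wells defined baseline while DMSO plates tracked drift. Each reaction combined TbPYK, substrate, compound and 130 uM ADP for 45 min at room temperature. Kinase-Glo Plus luminescence gave the signal.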

[3] = HTS Assay for Allosteric Antagonists of the Human D2 Dopamine Receptor: Hit Validation in HTRF (AID 624455); also: potency is read from the fitted curve at half-maximal effect;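 also: stable D1 dopamine receptor cell line scored for blocking the D1 response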
Procedure, shortened: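 Validation of hits used D1 receptor stably expressed in cells with HTRF detection of response inhibition; origin screen measured calcium flux following EC80 dopamine in a force-coupled, inducible Hek293 Trex D2 cell line.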

[4] = molecular target: Glucagon-like peptide 1 receptor (Homo sapiens) (UniProt P43220); experiment: qHTS of GLP-1 Receptor Agonists: LOPAC Validation (AID 624148);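 also: higher luminescence signal means agonism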
Glucagon-like peptide 1 receptor (Homo sapiens), sequence (P43220 whole entry, looked up): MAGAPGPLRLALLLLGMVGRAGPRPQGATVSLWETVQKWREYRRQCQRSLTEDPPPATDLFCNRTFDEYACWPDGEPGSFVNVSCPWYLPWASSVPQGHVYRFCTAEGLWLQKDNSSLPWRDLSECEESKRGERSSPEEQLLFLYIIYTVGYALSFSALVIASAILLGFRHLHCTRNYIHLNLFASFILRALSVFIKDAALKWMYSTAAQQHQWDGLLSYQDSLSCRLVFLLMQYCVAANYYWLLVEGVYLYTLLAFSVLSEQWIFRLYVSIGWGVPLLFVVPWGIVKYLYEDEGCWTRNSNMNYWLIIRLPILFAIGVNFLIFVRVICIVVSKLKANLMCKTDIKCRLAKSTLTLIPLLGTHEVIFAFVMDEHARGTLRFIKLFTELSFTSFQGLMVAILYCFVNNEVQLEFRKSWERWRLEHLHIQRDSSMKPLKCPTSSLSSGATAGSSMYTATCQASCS
Procedure, shortened: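 HEK293 cells stably co-expressing a cAMP-responsive luciferase reporter and a hypersensitive GLP-1R were plated 12 h at 37 °C and exposed to compounds for 4-6 hr at 37 °C, 5% CO2. Luminescence was read 12 min after adding detection reagent.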

[5] = qHTS of Nrf2 Activators: LOPAC Validation (AID 624149)
Procedure, shortened: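 Following overnight seeding in 5% FBS OPTI-MEM, AREc32_Fluc cells receive compounds for a 24 hr incubation at 37 deg C with 5% CO2. Steady-Glo is added, and after 30 min at RT luminescence is recorded.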

[6] = Cytotoxicity counterscreen for NFkB agonists and antagonists (AID 624476);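 also: potency is read from the fitted curve at half-maximal effect; cells exposed to compound for 48 hours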
[7] = qHTS Assay for Identification of Small Molecule Agonists for NFkB Signaling Pathway. (AID 624478);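 also: compounds tested together with TNF alpha at its EC50 of 10 pM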
Procedure, shortened: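 Assay medium contained 0.5% FBS and 10 mM HEPES pH 7.3. Compounds were added together with TNF alpha (10 pM final), incubated 5 h at 37 C, and the beta-lactamase signal was measured fluorometrically.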

[8] = Cell Proliferation Assay against the TMD8 Cell Line (AID 651645); settings: TMD8 DLBCL cell line proliferation/viability; at 46.1 µM (top of the series);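 also: cells exposed to compound for 48 h before reading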
Procedure, shortened: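 Luminescent ATP read-out (CellTiter-Glo, 15 min RT) after 48 h compound exposure of log-growing TMD8 cells at 37C; percent activity scaled between DMSO as 100% and 9.2 uM bortezomib final as 0%.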

[9] = Cell Proliferation Assay against the HBL1 Cell Line (AID 651646); settings: HBL1 DLBCL cells; at 46.1 µM (top of the series);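 also: cells exposed to compound for 48 h before reading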
Procedure, shortened: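 After a 48 h incubation of 500 HBL1 cells/well in phenol red-free RPMI plus 5% FBS, relative luciferase units from CellTiter-Glo gave percent activity against DMSO and 9.2 uM bortezomib (final) controls.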

CNC(=O)[C@H]1O[C@@H](n2cnc3c(NCc4cccc(I)c4)ncnc32)[C@H](O)[C@@H]1O
inactive: Potency [1] | Potency [2] | Potency [3]

C[N+]1(C)C2CC(OC(=O)[C@H](CO)c3ccccc3)CC1C1OC12 (some centres not stated)
inactive: Potency [1] | Potency [2] | outcome [4] | Potency [3]

O=[N+]([O-])c1ccc2c(c1)S(=O)(=O)C=C2
inactive: Potency [1] | Potency [2] | outcome [4] | Potency [3]

CCCCC#Cc1nc(NC)c2ncn([C@@H]3O[C@H](CO)[C@@H](O)[C@H]3O)c2n1
inactive: Potency [1] | Potency [2] | outcome [4] | outcome [5] | Potency [3]

O=C(CCCCCN1CCN(c2ccccc2-c2ccccc2)CC1)NC1CCCc2ccccc21 (configuration not stated)
inactive: Potency [1] | Potency [2] | outcome [4] | outcome [5] | Potency [3]

Cn1ncc(S(=O)(=O)Cc2ccccc2)c(Br)c1=O
inactive: Potency [1] | Potency [2] | outcome [4] | Potency [3]

C=C[C@H]1CN2CC[C@@H]1C[C@@H]2[C@@H](O)c1ccnc2ccc(OC)cc12
inactive: Potency [1] | Potency [2] | outcome [5] | Potency [3]

CCCCCCCCc1ccc(-c2ccc(C(=O)O)cc2)cc1
inactive: Potency [1] | Potency [2] | outcome [4] | outcome [5] | Potency [3]

N.N.N.N.N.N.N.N.N.N.N.N.N.N.O.O.[Ru+4].[Ru+5].[Ru+5]
inactive: Potency [1] | outcome [4] | outcome [5]

Clc1ccc(N2CCN(Cc3c[nH]c4ncccc34)CC2)cc1
inactive: Potency [1] | Potency [2] | outcome [4] | Potency [3]

COc1cccc(C(=O)NCCN2CCN(c3ccc(Cl)cc3)CC2)c1
inactive: outcome [5] | Potency [3]

C=CC(C)=C[C@@]1(C)SC(=O)C(C)=C1O
inactive: Potency [2] | outcome [4] | outcome [5] | Potency [3]

COC(=O)c1c(C)[nH]c(C)c1C(=O)c1ccccc1Cc1ccccc1
inactive: Potency [2] | outcome [4] | outcome [5] | Potency [3]

N#C/C(=C\c1ccc(-c2cc(Cl)ccc2Cl)o1)C(=O)Nc1cccc2ncccc12
inactive: Potency [2] | outcome [4] | outcome [5] | Potency [3]

CCCCCCCCCCCCCCCC(=O)OC(CC(=O)O)C[N+](C)(C)C (configuration not stated)
inactive: Potency [2] | outcome [4] | Potency [3]

C[N+]1(C)CCC(OC(=O)C(c2ccccc2)c2ccccc2)CC1
inactive: Potency [2] | outcome [4] | Potency [3]

C=CCc1cccc(/C=N/NC(=O)CN2CCN(Cc3ccccc3)CC2)c1O
inactive: outcome [7]
active: Potency [6] 16.6 µM
11.3%: viability (% of control) [8]
26%: viability, percent of control [9]

CCNC(=O)[C@H]1O[C@@H](n2cnc3c(N)nc(NCCc4ccc(CCC(=O)O)cc4)nc32)[C@H](O)[C@@H]1O
active: Potency [3] 5.17 µM
inactive: Potency [2] | outcome [4]

CN(C)c1ccc(/C=C2\C(=O)Nc3ccccc32)cc1
inactive: Potency [2] | outcome [4] | Potency [3]

O=C(c1ccc(Cl)cc1)N1CCN(c2ccc([N+](=O)[O-])c3ncccc23)CC1
inactive: Potency [2] | outcome [4] | Potency [3]

CC(C)(C=O)Cc1cc(C(C)(C)C)c(O)c(C(C)(C)C)c1
inactive: outcome [4] | outcome [5] | Potency [3]
